Experimental findings from PMC4053984, “DNA binding specificities of the long zinc-finger recombination protein PRDM9” are described below.

PRDM9Cst (Mus musculus (CAST/EiJ)), sequence (chain, as listed by the source): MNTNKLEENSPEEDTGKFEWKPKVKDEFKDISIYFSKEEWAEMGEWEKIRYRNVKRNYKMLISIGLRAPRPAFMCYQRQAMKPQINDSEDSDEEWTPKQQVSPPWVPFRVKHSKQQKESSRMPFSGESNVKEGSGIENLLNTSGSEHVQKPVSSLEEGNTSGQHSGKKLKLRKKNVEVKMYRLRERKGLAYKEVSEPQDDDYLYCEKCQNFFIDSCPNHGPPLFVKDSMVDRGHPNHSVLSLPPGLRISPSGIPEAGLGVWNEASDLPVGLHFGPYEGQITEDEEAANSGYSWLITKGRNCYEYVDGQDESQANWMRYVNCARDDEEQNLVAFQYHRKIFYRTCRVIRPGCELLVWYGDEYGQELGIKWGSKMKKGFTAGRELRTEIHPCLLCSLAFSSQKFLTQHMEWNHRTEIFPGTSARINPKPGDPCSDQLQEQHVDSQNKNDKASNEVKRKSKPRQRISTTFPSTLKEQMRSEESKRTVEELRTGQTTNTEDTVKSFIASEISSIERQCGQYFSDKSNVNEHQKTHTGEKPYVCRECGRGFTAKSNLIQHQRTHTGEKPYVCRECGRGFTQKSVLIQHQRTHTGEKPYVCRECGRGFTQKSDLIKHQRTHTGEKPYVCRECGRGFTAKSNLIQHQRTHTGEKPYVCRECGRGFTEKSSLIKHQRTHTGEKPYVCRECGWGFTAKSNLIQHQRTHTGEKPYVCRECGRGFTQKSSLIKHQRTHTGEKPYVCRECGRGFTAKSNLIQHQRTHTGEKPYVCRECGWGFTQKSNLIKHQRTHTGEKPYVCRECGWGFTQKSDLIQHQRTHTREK

The assay addresses PRDM9Cst (Mus musculus (CAST/EiJ)). In words: competition EMSA; competition against biotin-labeled 75-bp Hlx1 B6 oligo; 10 mM Tris pH 7.5, 50 mM KCl, 1 mM DTT, 50 ng/ul poly(dI/dC), 0.05% NP-40, crude E. coli extract 3 ul in 20 ul; 1 h with unlabeled competitor, then 4 h with biotin-labeled 75-bp Hlx1; temperature not stated; high values mean tight binding. The note with it: tags: N-terminal His tag (pBAD/HisB); dsDNA, one strand shown. (A gel shift assay detects complexes by their altered migration in electrophoresis.)
For ATAGTGTGCAGACTTGGACCCTACCCTTTCTTT, the binding signal is 0.1 Bmut (0 = wild type, -1 = scrambled). As to ATAGTGTGCAGACTTGGACCCTGCCCTTTGTTT, the binding signal is -0 Bmut (0 = wild type, -1 = scrambled). As for ATAGTGTGCAGACTTGGACCCTGCCCTTTCTTA, the figure is 0.13 Bmut (0 = wild type, -1 = scrambled); as for ATAGTGTGCAGACTTGGACCCTGCCCTTTCTGT, 0.09 Bmut (0 = wild type, -1 = scrambled). As for ATAGTGTGCAGACTTGGTCCCTGCCCTTTCTTT, the figure is 0.1 Bmut (0 = wild type, -1 = scrambled); as for ATAGTGTGCAGACTTGGACCGTGCCCTTTCTTT, 0.06 Bmut (0 = wild type, -1 = scrambled).

On to ATAGTGTGCAGACTTGGACCCTGCCCTTTCATT, for which the binding signal is 0.08 Bmut (0 = wild type, -1 = scrambled). As for ATAGTGTGCAGACTTGGACTCTGCCCTTTCTTT, the figure is 0.01 Bmut (0 = wild type, -1 = scrambled).

Regarding ATAGTGTGCAGACTTGGACCCTGCCGTTTCTTT, the binding signal was 0.04 Bmut (0 = wild type, -1 = scrambled). As for ATAGTGTGCAGACTTCGACCCTGCCCTTTCTTT, the figure is -0.2 Bmut (0 = wild type, -1 = scrambled). Take TTAGTGTGCAGACTTGGACCCTGCCCTTTCTTT: the binding signal is 0 Bmut (0 = wild type, -1 = scrambled).

In the case of ATAGTCTGCAGACTTGGACCCTGCCCTTTCTTT, the binding signal was 0.1 Bmut (0 = wild type, -1 = scrambled). On to ATAGTGTGCAGTCTTGGACCCTGCCCTTTCTTT, for which the binding signal is -0.2 Bmut (0 = wild type, -1 = scrambled).

In the case of ATAATGTGCAGACTTGGACCCTGCCCTTTCTTT, the binding signal is -0.4 Bmut (0 = wild type, -1 = scrambled).

Turning to ATAGTATGCAGACTTGGACCCTGCCCTTTCTTT, the binding signal is 0 Bmut (0 = wild type, -1 = scrambled). As for ATAGTGTGCAGACCTGGACCCTGCCCTTTCTTT, the figure is 0 Bmut (0 = wild type, -1 = scrambled); as for ATAGTGTGCAGACTTGGACCCTGTCCTTTCTTT, 0.02 Bmut (0 = wild type, -1 = scrambled).

Take ATAGTGTGCAGACTTGGACCCTGCCCTCTCTTT: the binding signal is -0.1 Bmut (0 = wild type, -1 = scrambled).

As to ATAGTGTGCAGACTTAGACCCTGCCCTTTCTTT, the binding signal was -0.1 Bmut (0 = wild type, -1 = scrambled). As for ATAGTGTGCAGACTTGGACCCTGCCCTGTCTTT, the figure is 0.01 Bmut (0 = wild type, -1 = scrambled). As for ATAGTGTGCAGGCTTGGACCCTGCCCTTTCTTT, the figure is -0.1 Bmut (0 = wild type, -1 = scrambled). On to ATAGTGTGCAGACTTGGATCCTGCCCTTTCTTT, for which the binding signal is -0.3 Bmut (0 = wild type, -1 = scrambled). Consider ATAGTGTGCAGACTTGGACCCAGCCCTTTCTTT, for which the binding signal is 0.01 Bmut (0 = wild type, -1 = scrambled). In the case of ATAGTGTGCAGACTTGGACCCTGCTCTTTCTTT, the binding signal is -0.2 Bmut (0 = wild type, -1 = scrambled).

In the case of ATAGTGTGCAGACTTGGACCCTGCCCTATCTTT, the binding signal was 0.13 Bmut (0 = wild type, -1 = scrambled). On to ATAGTGTGCAGACTAGGACCCTGCCCTTTCTTT, for which the binding signal was 0 Bmut (0 = wild type, -1 = scrambled). Next, ATAGTGTGCAGACTTGGACCCTGCCCTTTATTT: 0.05 Bmut (0 = wild type, -1 = scrambled). As for ATAGCGTGCAGACTTGGACCCTGCCCTTTCTTT, the figure is -0.5 Bmut (0 = wild type, -1 = scrambled); as for ATTGTGTGCAGACTTGGACCCTGCCCTTTCTTT, -0.1 Bmut (0 = wild type, -1 = scrambled); as for ATAGTGTGCAGACTTGGACCCTTCCCTTTCTTT, -0.3 Bmut (0 = wild type, -1 = scrambled). For ATAGTGTGCAGACTTGGACCCTGGCCTTTCTTT, the binding signal was 0.03 Bmut (0 = wild type, -1 = scrambled).
